Measurements as given in PubChem BioAssay (NCI).
This is part of a sample that, as a whole, favours compounds with a hit. Of some 79,000 tested, about 15% had one in any assay. A number with no mark means an inactive call. Active and inactive are the calls of the source. No stated cut-off is given here; in the data, active means growth inhibition above about 70%; inactive means the rest.

Tests used:
[1] = NCI Yeast Anticancer Drug Screen. Data for the rad52 strain (AID 147);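 further: 0% = growth of vehicle-treated control cultures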; settings: S. cerevisiae rad52 mutant growth inhibition, hits give high values
Summary of the method: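 Vehicle-treated cultures served as the reference for growth inhibition of compound-exposed yeast bearing a DNA repair mutation.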

[2] = NCI Yeast Anticancer Drug Screen. Data for the wt1 strain (AID 149);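 further: 0% = growth of vehicle-treated wt1 cultures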; settings: S. cerevisiae wt1 strain (SPY 50644) growth inhibition, hits give high values
Summary of the method: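 The wt1 strain was treated with compounds, and growth was compared with vehicle-treated cultures to give inhibition.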

[3] = NCI Yeast Anticancer Drug Screen. Data for the rad50EPP+ strain (AID 151);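 further: 0% = growth of vehicle-treated control cultures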; settings: S. cerevisiae rad50 mutant strain, hits give high values
Summary of the method: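 In this screen, rad50EPP+ yeast were exposed to compounds. Growth inhibition was scored against vehicle-treated controls.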

[4] = NCI Yeast Anticancer Drug Screen. Data for the mgt1 strain (AID 153); settings: S. cerevisiae mgt1 mutant growth inhibition, hits give high values
Summary of the method: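 mgt1 strain exposed; growth vs vehicle control recorded as inhibition.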

[5] = NCI Yeast Anticancer Drug Screen. Data for the rad50 strain (AID 155);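 further: 0% = growth of vehicle-only cultures of the same strain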; settings: S. cerevisiae rad50 strain growth inhibition, hits give high values
Summary of the method: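 Cells are treated with compound, grown, and their growth is then scored against vehicle-only cultures of the same repair-deficient yeast strain.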

[6] = NCI Yeast Anticancer Drug Screen. Data for the mec2-1 strain (AID 157); settings: S. cerevisiae mec2-1 strain, hits give high values
Summary of the method: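 Vehicle-treated cultures served as reference for growth inhibition of compound-exposed mec2-1 yeast.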

[7] = NCI Yeast Anticancer Drug Screen. Data for the rad14 strain (AID 159);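 further: 0% = growth of vehicle-treated control cultures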; settings: S. cerevisiae rad14 strain growth inhibition, hits give high values
Summary of the method: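 Readout: yeast growth inhibition, referenced to vehicle-only cultures. Strain bears a defined alteration in DNA damage repair.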

[8] = NCI Yeast Anticancer Drug Screen. Data for the sgs1 mgt1 strain (AID 161);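 further: 0% = growth of cultures given vehicle only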; settings: S. cerevisiae sgs1 mgt1 strain, hits give high values
Summary of the method: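 Read-out: growth inhibition vs vehicle controls. Cells: mutant yeast strain deficient in DNA damage repair.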

[9] = NCI Yeast Anticancer Drug Screen. Data for the CLN2oe strain (AID 163);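 further: 0% = growth of vehicle-only control cultures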; settings: S. cerevisiae CLN2oe strain, hits give high values
Summary of the method: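 Inhibition relative to vehicle-treated yeast is reported. Cells: strain with genetic alteration in cell-cycle control, grown with compound.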

[10] = NCI Yeast Anticancer Drug Screen. Data for the cln2 rad14 strain (AID 165);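 further: 0% = growth equal to vehicle treated cultures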; settings: S. cerevisiae cln2 rad14 strain, hits give high values
Summary of the method: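 Each compound was tested on cln2 rad14 yeast. Inhibition of growth was calculated against vehicle-exposed controls.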

[11] = NCI Yeast Anticancer Drug Screen. Data for the bub3 strain (AID 167); settings: S. cerevisiae bub3 mutant strain, hits give high values
Summary of the method: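 Part of a panel of yeast mutants defective in DNA damage repair or cell cycle regulation. Each strain is grown with compound, and inhibition is calculated relative to solvent-treated cultures.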

[12] = NCI Yeast Anticancer Drug Screen. Data for the wt2 strain (AID 169);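 further: 0% = growth of vehicle-treated yeast cultures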; settings: S. cerevisiae wt2 strain growth inhibition, hits give high values
Summary of the method: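 Inhibition of yeast growth was determined after compound treatment, normalised to controls receiving only vehicle.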

[13] = NCI Yeast Anticancer Drug Screen. Data for the mlh1 strain (AID 171);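 further: 0% = growth of vehicle-treated control cultures of the same strain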; settings: S. cerevisiae mlh1 strain growth inhibition, hits give high values
Summary of the method: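 Vehicle-normalised growth inhibition of a repair- or checkpoint-altered yeast strain following compound treatment.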

[14] = NCI Yeast Anticancer Drug Screen. Data for the sgs1 strain (AID 173);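 further: 0% = growth of vehicle-only control cultures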; settings: S. cerevisiae sgs1 mutant, hits give high values
Summary of the method: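 Screen format: yeast with repair or checkpoint alterations, compound exposure, growth read relative to vehicle.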

[15] = NCI Yeast Anticancer Drug Screen. Data for the mlh1 rad18 strain (AID 175); settings: S. cerevisiae mlh1 rad18 strain growth inhibition, hits give high values
Summary of the method: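 Vehicle-treated cultures served as the reference for growth inhibition in a yeast strain carrying DNA damage repair alterations exposed to each compound.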

[16] = NCI Yeast Anticancer Drug Screen. Data for the rad18 strain (AID 177); settings: S. cerevisiae rad18 mutant growth inhibition, hits give high values
Summary of the method: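 Test articles were incubated with altered yeast defective in DNA damage repair. Results are given as inhibition of growth versus vehicle.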

[17] = at 5.0 µM (retest, dose inferred, filed as 0.5)
[18] = at 50.0 µM (retest, dose inferred, filed as 5.0)

Structure (SMILES): CC(C)(CN1CCCCC1)C(=O)CC(SCCS(=O)(=O)O)c1ccccc1 (stereo unspecified)
- growth inhibition ([1]; at 1.2 µM): 6%
- growth inhibition ([1]; at 3.7 µM): 4%
- growth inhibition ([1]; at 11.0 µM): 25%
- growth inhibition ([1]; at 33.0 µM): 34%
- growth inhibition ([1]; at 100.0 µM): 18%
- growth inhibition ([2]; at 1.2 µM): -63%
- growth inhibition ([2]; at 3.7 µM): 1%
- growth inhibition ([2]; at 11.0 µM): 0%
- growth inhibition ([2]; at 33.0 µM): 4%
- growth inhibition ([2]; at 100.0 µM): 10%
- growth inhibition ([3]; at 1.2 µM): 1%
- growth inhibition ([3]; at 3.7 µM): 0%
- growth inhibition ([3]; at 11.0 µM): -1%
- growth inhibition ([3]; at 33.0 µM): -1%
- growth inhibition ([3]; at 100.0 µM): -5%
- growth inhibition ([4]; at 1.2 µM): 1%
- growth inhibition ([4]; at 3.7 µM): 5%
- growth inhibition ([4]; at 11.0 µM): 6%
- growth inhibition ([4]; at 33.0 µM): 8%
- growth inhibition ([4]; at 100.0 µM): 12%
- growth inhibition ([5]; at 1.2 µM): 1%
- growth inhibition ([5]; at 3.7 µM): 4%
- growth inhibition [5, 17]: 10%
- growth inhibition ([5]; at 11.0 µM): 8%
- growth inhibition ([5]; at 33.0 µM): 14%
- growth inhibition [5, 18]: 7%
- growth inhibition ([5]; at 50.0 µM): 9.6%
- growth inhibition ([5]; at 100.0 µM): 11%
- growth inhibition ([6]; at 1.2 µM): -1%
- growth inhibition ([6]; at 3.7 µM): -4%
- growth inhibition [6, 17]: 11%
- growth inhibition ([6]; at 11.0 µM): 0%
- growth inhibition ([6]; at 33.0 µM): 9%
- growth inhibition [6, 18]: -3%
- growth inhibition ([6]; at 50.0 µM): -12.1%
- growth inhibition ([6]; at 100.0 µM): 8%
- growth inhibition ([7]; at 1.2 µM): 3%
- growth inhibition ([7]; at 3.7 µM): 9%
- growth inhibition ([7]; at 11.0 µM): 17%
- growth inhibition ([7]; at 33.0 µM): 31%
- growth inhibition ([7]; at 100.0 µM): 39%
- growth inhibition [8, 17]: 17%
- growth inhibition [8, 18]: 1%
- growth inhibition ([8]; at 50.0 µM): -2%
- growth inhibition ([9]; at 1.2 µM): -6%
- growth inhibition ([9]; at 3.7 µM): 0%
- growth inhibition ([9]; at 11.0 µM): 8%
- growth inhibition ([9]; at 33.0 µM): 15%
- growth inhibition ([9]; at 100.0 µM): 31%
- growth inhibition [10, 17]: 72% (active)
- growth inhibition [10, 18]: 69%
- growth inhibition ([10]; at 50.0 µM): 46.3%
- growth inhibition ([11]; at 1.2 µM): -1%
- growth inhibition ([11]; at 3.7 µM): -6%
- growth inhibition [11, 17]: 19%
- growth inhibition ([11]; at 11.0 µM): -1%
- growth inhibition ([11]; at 33.0 µM): 5%
- growth inhibition [11, 18]: 32%
- growth inhibition ([11]; at 50.0 µM): 12.1%
- growth inhibition ([11]; at 100.0 µM): 13%
- growth inhibition ([12]; at 1.2 µM): 0%
- growth inhibition ([12]; at 3.7 µM): 2%
- growth inhibition ([12]; at 11.0 µM): 5%
- growth inhibition ([12]; at 33.0 µM): 11%
- growth inhibition ([12]; at 100.0 µM): 15%
- growth inhibition ([13]; at 1.2 µM): 0%
- growth inhibition ([13]; at 3.7 µM): 2%
- growth inhibition ([13]; at 11.0 µM): 3%
- growth inhibition ([13]; at 33.0 µM): 6%
- growth inhibition ([13]; at 100.0 µM): 13%
- growth inhibition ([14]; at 1.2 µM): 3%
- growth inhibition ([14]; at 3.7 µM): 6%
- growth inhibition ([14]; at 11.0 µM): 7%
- growth inhibition ([14]; at 33.0 µM): 19%
- growth inhibition ([14]; at 100.0 µM): 22%
- growth inhibition [15, 17]: 17%
- growth inhibition [15, 18]: -1%
- growth inhibition ([15]; at 50.0 µM): 5.05%
- growth inhibition ([16]; at 1.2 µM): 10%
- growth inhibition ([16]; at 3.7 µM): 11%
- growth inhibition ([16]; at 11.0 µM): 16%
- growth inhibition ([16]; at 33.0 µM): 26%
- growth inhibition ([16]; at 100.0 µM): 37%

Structure (SMILES): Nc1ccc2c(c1)C(=O)c1c(F)cccc1-2
- growth inhibition ([1]; at 1.2 µM): -3%
- growth inhibition ([1]; at 3.7 µM): 5%
- growth inhibition ([1]; at 11.0 µM): 17%
- growth inhibition ([1]; at 33.0 µM): 69%
- growth inhibition ([1]; at 100.0 µM): 97% (active)
- growth inhibition ([2]; at 1.2 µM): -6%
- growth inhibition ([2]; at 3.7 µM): -6%
- growth inhibition ([2]; at 11.0 µM): -6%
- growth inhibition ([2]; at 33.0 µM): -2%
- growth inhibition ([2]; at 100.0 µM): 50%
- growth inhibition ([3]; at 1.2 µM): 5%
- growth inhibition ([3]; at 3.7 µM): 21%
- growth inhibition ([3]; at 11.0 µM): 53%
- growth inhibition ([3]; at 33.0 µM): 86% (active)
- growth inhibition ([3]; at 100.0 µM): 97% (active)
- growth inhibition ([4]; at 1.2 µM): -1%
- growth inhibition ([4]; at 3.7 µM): -2%
- growth inhibition ([4]; at 11.0 µM): 1%
- growth inhibition ([4]; at 33.0 µM): 13%
- growth inhibition ([4]; at 100.0 µM): 74% (active)
- growth inhibition ([5]; at 1.2 µM): -4%
- growth inhibition ([5]; at 3.7 µM): 11%
- growth inhibition [5, 17]: -129%
- growth inhibition ([5]; at 11.0 µM): 30%
- growth inhibition ([5]; at 33.0 µM): 87% (active)
- growth inhibition [5, 18]: 78% (active)
- growth inhibition ([5]; at 50.0 µM): 90.5% (active)
- growth inhibition ([5]; at 100.0 µM): 98% (active)
- growth inhibition ([6]; at 1.2 µM): 3%
- growth inhibition ([6]; at 3.7 µM): 2%
- growth inhibition [6, 17]: -48%
- growth inhibition ([6]; at 11.0 µM): 18%
- growth inhibition ([6]; at 33.0 µM): 13%
- growth inhibition [6, 18]: -25%
- growth inhibition ([6]; at 50.0 µM): 38.6%
- growth inhibition ([6]; at 100.0 µM): 67%
- growth inhibition ([7]; at 1.2 µM): 2%
- growth inhibition ([7]; at 3.7 µM): 7%
- growth inhibition ([7]; at 11.0 µM): 16%
- growth inhibition ([7]; at 33.0 µM): 27%
- growth inhibition ([7]; at 100.0 µM): 78% (active)
- growth inhibition [8, 17]: -70%
- growth inhibition [8, 18]: -28%
- growth inhibition ([8]; at 50.0 µM): 15.5%
- growth inhibition ([9]; at 1.2 µM): -1%
- growth inhibition ([9]; at 3.7 µM): 4%
- growth inhibition ([9]; at 11.0 µM): 8%
- growth inhibition ([9]; at 33.0 µM): 14%
- growth inhibition ([9]; at 100.0 µM): 32%
- growth inhibition [10, 17]: -55%
- growth inhibition [10, 18]: -41%
- growth inhibition ([10]; at 50.0 µM): 21.9%
- growth inhibition ([11]; at 1.2 µM): -11%
- growth inhibition ([11]; at 3.7 µM): -4%
- growth inhibition [11, 17]: -60%
- growth inhibition ([11]; at 11.0 µM): 1%
- growth inhibition ([11]; at 33.0 µM): 12%
- growth inhibition [11, 18]: -33%
- growth inhibition ([11]; at 50.0 µM): 9%
- growth inhibition ([11]; at 100.0 µM): 37%
- growth inhibition ([12]; at 1.2 µM): -1%
- growth inhibition ([12]; at 3.7 µM): 0%
- growth inhibition ([12]; at 11.0 µM): 0%
- growth inhibition ([12]; at 33.0 µM): 4%
- growth inhibition ([12]; at 100.0 µM): 64%
- growth inhibition ([13]; at 1.2 µM): 7%
- growth inhibition ([13]; at 3.7 µM): -4%
- growth inhibition ([13]; at 11.0 µM): 0%
- growth inhibition ([13]; at 33.0 µM): 16%
- growth inhibition ([13]; at 100.0 µM): 86% (active)
- growth inhibition ([14]; at 1.2 µM): -2%
- growth inhibition ([14]; at 3.7 µM): 0%
- growth inhibition ([14]; at 11.0 µM): 0%
- growth inhibition ([14]; at 33.0 µM): 10%
- growth inhibition ([14]; at 100.0 µM): 92% (active)
- growth inhibition [15, 17]: -120%
- growth inhibition [15, 18]: -30%
- growth inhibition ([15]; at 50.0 µM): 84.5% (active)
- growth inhibition ([16]; at 1.2 µM): 1%
- growth inhibition ([16]; at 3.7 µM): 8%
- growth inhibition ([16]; at 11.0 µM): 31%
- growth inhibition ([16]; at 33.0 µM): 72% (active)
- growth inhibition ([16]; at 100.0 µM): 97% (active)
